Assay outcomes (PubChem)
Shown is part of a subset that was picked to be rich in hits.
Pf Dd2 growth: qHTS Primary assay for Inhibitors of Plasmodium falciparum Dd2 growth in vitro | P. falciparum Dd2 growth, SYBR Green, 72 h | Potency, µM (highest dose often 28.9 µM), for inactives: at the top dose activity, negative = inhibition, actives largely listed as inhibitors | 120,000 tested, 4.3% active | AID 1347417, 2020; active means well fitted inhibition curve with a large enough effect;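 further: plate controls were DMSO vehicle for no effect and reference drug for full effect; nearly all actives have a fitted effect of over 65% in size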
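Infected erythrocytes (Dd2, 0.3% parasitemia, 2.5% hematocrit final) are added to compound in RPMI-1640/Albumax II medium, grown 72 h at 37C in low oxygen, then lysed with saponin/Triton-X containing SYBR Green and read by fluorescence.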
Starred values were filed as active, the others as inactive; i = inactive; [ ] = dose if it differs, or a comment. Potency means the concentration at half of the fitted maximal effect.

SMILES | Pf Dd2 growth
NC(=O)CN1CCC(c2nc(-c3ccc4nc[nH]c4c3)no2)CC1 | -22%
COCCNC(=O)c1cc(C2CC2)nc2c1c(C1CCCN1)nn2-c1ccccc1 (centres undefined) | 11µM*
O=C1NC(=O)[C@@H]2CN(C(=O)c3coc(COc4ccc5c(c4)OCO5)n3)C[C@H]12 | -2%
COc1ccc(NC(=O)CSc2cc(-c3ccccc3)nc(C)n2)cc1 | 20%
CCn1cc(C(=O)NCc2ccccc2Cl)c(=O)c2cc(S(=O)(=O)N3CCCCC3)ccc21 | 1%
Cn1cc(S(=O)(=O)c2ccccc2)c(=O)c2cc(F)c(N3CCCCCC3)cc21 | 8.9µM*
CCN1C[C@@H]2C(C(=O)Nc3cccc(Cl)c3)=NO[C@@H]2C1 | -7%[44.1 µM]
CCOc1ncccc1Cn1cc(-c2cncnc2)nn1 | -9%
Cc1ccc2nc(C3CCN(Cc4cccs4)CC3)[nH]c(=O)c2c1 | -1%[44.1 µM]
COc1cccc(NC(=O)NC[C@H]2O[C@@H](CC(=O)N3CCc4ccccc43)[C@H](O)[C@@H]2O)c1 | -16%
CCc1cn[nH]c1C1CCCN(C(=O)c2ccc(Cn3nnnc3C)cc2)C1 (centres undefined) | 10%
O=C(Nc1ccc(Cl)cc1)c1cc2n(n1)CC(c1ccc3c(c1)OCO3)OC2 (centres undefined) | i
C=Cc1ccc(Cn2c(C)c(CNCc3cccc(Br)c3)c(C(=O)O)c2C)cc1 | -17%
COCC1CN(C(C)=O)CC12CCN(Cc1cccc(OC)c1)CC2 (centres undefined) | i
COCC(=O)N1CCCC(C(=O)NCCCn2nc(C)c(Cl)c2C)C1 (centres undefined) | -12%
CC(C)NC(=O)N1CC2ON=C(C(=O)N3CCCC3)C2C1 (centres undefined) | -11%[44.1 µM]
O=C(NC[C@H]1OC[C@@H](NC2CCOCC2)[C@@H]1O)C1CC1 | 15%[44.1 µM]
CN1CCC(N[C@@H]2CO[C@H](CNC(=O)c3cccs3)[C@H]2O)CC1 | 4%[44.1 µM]
Cc1nc(CCNC(=O)Cc2ccsc2)no1 | i
O=C1Nc2ccccc2CC12CCN(Cc1cccc3ccccc13)CC2 | -13%
CC(C)=CCn1c(-c2cc(C)oc2C)cn2cc(C(=O)N(C)CC(C)C)nc2c1=O | 11µM*
CCOc1ccc(CN2C(=O)c3ccccc3Sc3ccc(C(=O)NCc4ccc(C)cc4)cc32)cc1 | 13µM*
CC(=O)N1CCN(C(=O)C[C@@H]2C[C@@H](C(C)C)[C@H](CNC(=O)C3CC3)C=C2C)CC1 | i
COc1ccc(Cl)cc1NC(=O)Cn1nc(C(F)(F)F)c2c1CCCC2 | 6%
COc1ccccc1-c1cc(C(=O)NCCc2ccc(Cl)cc2)c2cnn(C)c2n1 | -8%
SMILES | Pf Dd2 growth
O=C(c1ccc(Cl)s1)N1CCC(n2cc(-c3nc(-c4ccccc4)no3)nn2)CC1 | -1%
CCOC(=O)c1c(C)oc2nc(C)nc(N(C)Cc3ccccc3)c12 | 13µM*
COc1ccc(C(=O)NCCn2cc(SCC(=O)Nc3ccc(C)cc3)c3ccccc32)cc1 | -28%
COc1cc(OC)cc(C(=O)Nc2ccc3c(c2)n(C)c(=O)c(=O)n3C)c1 | 24%
O=C(Cc1ccc(Cl)cc1)N1CCC(c2n[nH]c(=O)n2-c2ccccc2)CC1 | i
COCCNc1ncccc1-c1noc([C@@H]2CCCN2C2CCN(C(C)=O)CC2)n1 | i
C1CNCC(c2nc(CCOCC3CCOCC3)no2)C1 (centres undefined) | -4%
C=CCNC(=O)C[C@@H]1CCN(C(=O)CCCCC)C[C@@H]1CC | -29%[44.1 µM]
O=C(O)C(c1cccc2c1OCC2)N1CCC(OCc2cccnc2)CC1 (centres undefined) | -2%
CS(=O)(=O)N1CCC(Cc2ccc(C(N)=O)cc2)CC1 | 15%
CC(C)[C@H]1CN(c2cnccn2)C[C@@H]1NC(=O)C1(C#N)CCOCC1 | -18%
O=C(Nc1ccc2c(c1)CN(Cc1ccc3c(c1)OCO3)C(=O)CO2)c1ccc(F)cc1 | i
COc1ccc(C2C=C(c3ccccc3)Nc3nc(NS(=O)(=O)c4ccc(Cl)cc4)nn32)cc1 (centres undefined) | 4%
Cc1ccc(C2c3cc(OCc4nc(C(=O)NC(C)C)co4)ccc3CCN2C(=O)C2CC2)cc1 (centres undefined) | -16%
COc1ccc(-c2c(C)c3ccc(O)c(CN4CCN(CCO)CC4)c3oc2=O)cc1OC | 3%
Cc1[nH]cnc1CN1CCNc2cc(-c3ccccc3)ncc2C1 | i
CC(=O)c1cccc(NC(=O)CCCSc2nc(-c3ccco3)cc(C(F)(F)F)n2)c1 | 3%
Cc1ncc(Cl)c(C(=O)N2CCCn3nc(CO)cc3C2)n1 | 4%
COCc1cn(C[C@H]2C[C@@H]3CCN2C[C@@H]3C(=O)N2CCCC2)nn1 | 16%[44.1 µM]
CCN1CCN(CCCNC(=O)c2cnn(-c3ccc(OC)cc3)c2C2CCN(C(=O)OC(C)(C)C)CC2)CC1 | -25%
CN(C)C(=O)c1ccc2ccnn2c1 | 23%[44.1 µM]
O=C(CN1C(=O)C2(SCC(=O)N2c2ccc(F)c(F)c2)c2ccccc21)Nc1cccc(Cl)c1 (centres undefined) | 13µM*
O=S(=O)(c1cccs1)N1CCc2nc(C3CC3)nc(-c3ccc(Cl)cc3)c2C1 | -11%
CC(C)c1noc([C@@H]2C[C@H]3C(=O)NCCCCCCN(C(=O)COc4ccc(F)cc4)[C@H]3C2)n1 | -6%
CCn1ccc2cc(S(=O)(=O)N3CCC(C(=O)NCCc4ccccc4)CC3)ccc21 | -9%
SMILES | Pf Dd2 growth
CC(C)[C@@H]1CN(C(=O)c2ccc(=O)n(C)n2)C[C@H]1NS(=O)(=O)N(C)C | 0%
COc1ccccc1-n1cc(C(=O)N2CCCC2c2nonc2C)cn1 (centres undefined) | -18%
CC(C)(C)c1ccc(-c2cc(C[C@H]3CNCC[C@H]3CC(=O)N3CCCCC3)no2)cc1 | 5µM*
COc1cccc(-c2nc3c(c(SCC(=O)Nc4cc(C)ccc4C)n2)Cc2c(CO)cnc(C)c2O3)c1 | 41%
Cc1cccc(C)c1NC(=O)Cn1c(=O)n(Cc2ccccc2)c(=O)c2c(C)c(C(=O)N(C)C)sc21 | 8.9µM*
CNC(=O)[C@H]1C[C@H](Oc2ccccc2)CN1C(=O)c1cc(-c2ccc(F)cc2)n[nH]1 | -18%
COc1ccccc1NC(=O)C1=C(C)Nc2c(C(=O)Nc3ccc(F)cc3)cnn2C1c1ccc(Cl)cc1 (centres undefined) | 8.9µM*
CC(C)C[C@@H]1N[C@H](C(=O)N2CCOCC2)Cc2cn(CC3CC3)c3cccc1c23 | -21%[44.1 µM]
COc1ccccc1CC(=O)NCCn1cccc1-c1nc(-c2ccccc2)no1 | 8.9µM*
O=C(NC1CCCN(C(=O)C2CC2)C1)c1cccc(Cn2cccn2)c1 (centres undefined) | 2%
O=C1CCC(CCC(=O)N2CCN(c3ccccc3F)CC2)(Cc2ccc3ccccc3c2)N1 (centres undefined) | -14%
Cc1noc(-c2cccc(OC3CN(C(=O)Nc4cccc(F)c4)C3)c2)n1 | -25%[5.79 µM]
CCCC1(CO)CCCN(Cc2nnc(-c3cccc(F)c3)o2)C1 (centres undefined) | i
Cc1nn(-c2ccccc2)c2nc(C3CC3)cc(C(=O)Nc3cccc(F)c3)c12 | 10µM*
COc1ccc(Cl)cc1NC(=O)c1oc2ccc(S(=O)(=O)N3CCCCC3)cc2c1C | 41%
O=C(NCC1Cn2cccc2C(=O)N1Cc1ccccc1)c1cc(F)ccc1F (centres undefined) | i
O=C(Cc1ccc(Cl)cc1)N[C@H]1[C@H](O)[C@H](O)C[C@@H]1c1cccnc1 | 10%[44.1 µM]
